Reference: publication PMC7862700, “An all-to-all approach to the identification of sequence-specific readers for epigenetic DNA modifications on cytosine”

Legend:
Assay in all cases: DAPPL (digital affinity profiling via proximity ligation, sequencing); 10 mM Tris-HCl pH 7.5, 50 mM NaCl, 1 mM DTT, 4% glycerol, room temperature, 30 min; GST-TFs on glutathione beads, 16-mer random dsDNA library, 0.1% formaldehyde crosslink after washing; high values mean tight binding
Settings in all cases: protein: recombinant; tags: N-terminal GST; dsDNA, one strand shown
[1] = target: T1, FLI1 (Homo sapiens, UniProt Q01543 1-452)
T1 sequence: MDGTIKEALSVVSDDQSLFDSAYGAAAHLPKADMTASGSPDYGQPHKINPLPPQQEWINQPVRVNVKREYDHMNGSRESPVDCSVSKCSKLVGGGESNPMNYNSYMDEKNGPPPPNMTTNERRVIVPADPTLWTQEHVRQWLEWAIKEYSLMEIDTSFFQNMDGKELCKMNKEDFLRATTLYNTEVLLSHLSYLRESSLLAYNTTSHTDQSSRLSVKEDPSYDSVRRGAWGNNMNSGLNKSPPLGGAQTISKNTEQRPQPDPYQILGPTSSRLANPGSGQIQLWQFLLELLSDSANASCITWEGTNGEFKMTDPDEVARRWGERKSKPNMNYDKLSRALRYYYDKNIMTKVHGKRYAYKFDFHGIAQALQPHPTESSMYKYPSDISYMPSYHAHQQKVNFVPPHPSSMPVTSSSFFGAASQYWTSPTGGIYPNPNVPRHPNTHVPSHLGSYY
Method in brief: (§1)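 Human transcription factors carrying a GST fusion were produced in yeast, bound to glutathione beads, tagged with DNA barcodes and pooled together with a tag-only sample. Each pool was held with 200 nmole of a random double-stranded 16-mer DNA library in Tris/NaCl/DTT/glycerol buffer for 30 min at room temperature, then washed, crosslinked in 0.1% formaldehyde, proximity-ligated with BsaI/T4 ligase (1 h, 37 °C), PCR-amplified and sequenced on an Illumina NextSeq500. Binding signal is the read frequency of each hexamer for a given factor divided by its frequency in the tag-only sample.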

[2] = target: T2, ELK1 (Homo sapiens, UniProt P19419 1-428)
T2 sequence: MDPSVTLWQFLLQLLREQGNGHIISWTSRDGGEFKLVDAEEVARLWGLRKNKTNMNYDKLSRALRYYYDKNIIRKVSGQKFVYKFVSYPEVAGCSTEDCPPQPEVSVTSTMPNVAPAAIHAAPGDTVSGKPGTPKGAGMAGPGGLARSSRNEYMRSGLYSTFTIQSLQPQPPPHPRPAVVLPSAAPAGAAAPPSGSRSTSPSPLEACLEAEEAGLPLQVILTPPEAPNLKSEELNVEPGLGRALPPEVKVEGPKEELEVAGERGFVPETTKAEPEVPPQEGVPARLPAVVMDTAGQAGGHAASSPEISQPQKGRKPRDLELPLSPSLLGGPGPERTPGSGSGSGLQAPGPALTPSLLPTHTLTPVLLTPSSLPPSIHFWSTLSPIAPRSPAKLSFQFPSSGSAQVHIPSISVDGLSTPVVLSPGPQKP
Method in brief: as §1

[3] = target: T3, GABPA (Homo sapiens, UniProt Q06546 1-454)
T3 sequence: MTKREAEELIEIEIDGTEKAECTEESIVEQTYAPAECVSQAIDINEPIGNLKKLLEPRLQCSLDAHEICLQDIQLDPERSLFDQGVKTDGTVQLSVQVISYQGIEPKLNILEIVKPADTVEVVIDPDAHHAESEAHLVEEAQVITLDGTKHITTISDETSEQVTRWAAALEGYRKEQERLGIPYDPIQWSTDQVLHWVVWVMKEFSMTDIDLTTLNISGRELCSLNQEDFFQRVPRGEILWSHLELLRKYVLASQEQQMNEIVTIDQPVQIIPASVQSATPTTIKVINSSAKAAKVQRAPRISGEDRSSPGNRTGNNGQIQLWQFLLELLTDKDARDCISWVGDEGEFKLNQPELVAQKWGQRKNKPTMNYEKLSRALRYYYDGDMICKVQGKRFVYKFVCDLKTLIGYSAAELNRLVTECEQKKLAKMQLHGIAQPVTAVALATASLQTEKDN
Method in brief: as §1

[4] = target: T4, ERG (Homo sapiens, UniProt P11308 1-479)
T4 sequence: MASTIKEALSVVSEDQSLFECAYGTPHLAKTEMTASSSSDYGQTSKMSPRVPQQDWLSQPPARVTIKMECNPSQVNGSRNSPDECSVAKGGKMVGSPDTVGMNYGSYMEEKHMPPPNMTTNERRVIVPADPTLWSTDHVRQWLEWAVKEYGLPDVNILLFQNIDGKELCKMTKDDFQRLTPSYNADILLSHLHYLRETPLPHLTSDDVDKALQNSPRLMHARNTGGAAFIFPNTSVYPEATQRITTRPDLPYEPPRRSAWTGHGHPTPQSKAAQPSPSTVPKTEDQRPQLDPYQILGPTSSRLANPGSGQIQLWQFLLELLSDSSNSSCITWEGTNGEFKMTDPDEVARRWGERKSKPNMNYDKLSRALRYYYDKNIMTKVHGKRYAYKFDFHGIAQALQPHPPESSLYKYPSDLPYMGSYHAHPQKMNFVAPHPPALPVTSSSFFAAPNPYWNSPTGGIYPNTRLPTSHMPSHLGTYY
Method in brief: as §1

[5] = target: ELF1 (Homo sapiens, UniProt P32519 1-619)
Method in brief: as §1

[6] = target: T5, EHF (Homo sapiens, UniProt Q9NZC4 1-300)
T5 sequence: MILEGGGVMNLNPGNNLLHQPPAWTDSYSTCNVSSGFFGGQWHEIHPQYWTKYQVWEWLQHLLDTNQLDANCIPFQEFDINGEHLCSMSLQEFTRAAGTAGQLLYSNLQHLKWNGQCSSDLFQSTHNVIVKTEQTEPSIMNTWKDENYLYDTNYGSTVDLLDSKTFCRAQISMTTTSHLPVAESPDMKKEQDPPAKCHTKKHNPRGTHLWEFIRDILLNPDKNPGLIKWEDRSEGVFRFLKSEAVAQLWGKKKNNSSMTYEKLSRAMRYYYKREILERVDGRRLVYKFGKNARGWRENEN
Method in brief: as §1

[7] = target: SPI1 (Homo sapiens, UniProt P17947 1-270)
Method in brief: as §1

[8] = target: SPIB (Homo sapiens, UniProt Q01892 1-262)
Method in brief: as §1

[9] = target: T6, ELK3 (Homo sapiens, UniProt P41970 1-407)
T6 sequence: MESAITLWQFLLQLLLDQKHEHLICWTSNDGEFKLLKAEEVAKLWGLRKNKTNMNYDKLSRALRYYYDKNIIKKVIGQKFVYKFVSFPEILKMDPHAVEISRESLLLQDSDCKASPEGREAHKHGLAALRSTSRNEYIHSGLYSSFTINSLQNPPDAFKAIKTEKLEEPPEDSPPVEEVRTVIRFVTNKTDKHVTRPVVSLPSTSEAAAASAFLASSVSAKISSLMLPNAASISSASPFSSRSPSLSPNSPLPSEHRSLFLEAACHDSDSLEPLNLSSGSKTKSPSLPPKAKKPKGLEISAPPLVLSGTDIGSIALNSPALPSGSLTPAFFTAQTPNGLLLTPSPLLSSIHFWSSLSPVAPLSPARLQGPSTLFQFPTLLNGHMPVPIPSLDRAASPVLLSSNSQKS
Method in brief: as §1

Chain of ELF1 (P32519 whole entry): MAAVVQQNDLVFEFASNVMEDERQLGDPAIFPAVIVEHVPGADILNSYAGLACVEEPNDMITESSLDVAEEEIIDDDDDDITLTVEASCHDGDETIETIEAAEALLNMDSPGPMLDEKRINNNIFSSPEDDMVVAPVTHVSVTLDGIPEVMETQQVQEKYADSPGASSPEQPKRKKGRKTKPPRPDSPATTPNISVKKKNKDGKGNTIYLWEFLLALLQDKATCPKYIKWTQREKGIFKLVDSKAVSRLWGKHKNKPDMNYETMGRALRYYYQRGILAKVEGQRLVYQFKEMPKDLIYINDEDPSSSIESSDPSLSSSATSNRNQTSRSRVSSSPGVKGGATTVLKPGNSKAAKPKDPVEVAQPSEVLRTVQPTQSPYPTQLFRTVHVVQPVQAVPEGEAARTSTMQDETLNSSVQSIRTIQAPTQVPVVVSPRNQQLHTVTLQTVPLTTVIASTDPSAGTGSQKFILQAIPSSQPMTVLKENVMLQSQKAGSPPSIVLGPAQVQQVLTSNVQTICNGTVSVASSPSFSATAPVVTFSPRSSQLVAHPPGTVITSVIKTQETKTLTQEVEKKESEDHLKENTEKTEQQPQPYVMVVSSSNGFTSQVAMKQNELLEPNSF
Chain of SPIB (Q01892 whole entry): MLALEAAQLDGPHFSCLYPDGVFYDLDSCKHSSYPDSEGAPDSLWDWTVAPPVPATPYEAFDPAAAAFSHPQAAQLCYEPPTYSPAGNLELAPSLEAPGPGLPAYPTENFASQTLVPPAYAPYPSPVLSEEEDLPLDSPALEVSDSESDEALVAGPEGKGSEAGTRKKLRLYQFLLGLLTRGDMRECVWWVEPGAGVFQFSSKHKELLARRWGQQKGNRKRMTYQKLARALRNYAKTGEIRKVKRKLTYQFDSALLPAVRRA

TAATAA
binding signal [1]: 1.17 fold enrichment (6-mer frequency, TF over GST control) | binding signal [2]: 1.19 fold enrichment (6-mer frequency, TF over GST control) | binding signal [3]: 1.21 fold enrichment (6-mer frequency, TF over GST control) | binding signal [4]: 1.22 fold enrichment (6-mer frequency, TF over GST control) | binding signal [5]: 1.16 fold enrichment (6-mer frequency, TF over GST control) | binding signal [6]: 1.24 fold enrichment (6-mer frequency, TF over GST control) | binding signal [7]: 1.09 fold enrichment (6-mer frequency, TF over GST control) | binding signal [8]: 1.27 fold enrichment (6-mer frequency, TF over GST control) | binding signal [9]: 1.05 fold enrichment (6-mer frequency, TF over GST control)

TATACA
binding signal [1]: 1.32 fold enrichment (6-mer frequency, TF over GST control) | binding signal [2]: 1.29 fold enrichment (6-mer frequency, TF over GST control) | binding signal [3]: 1.42 fold enrichment (6-mer frequency, TF over GST control) | binding signal [4]: 1.39 fold enrichment (6-mer frequency, TF over GST control) | binding signal [5]: 1.27 fold enrichment (6-mer frequency, TF over GST control) | binding signal [6]: 1.35 fold enrichment (6-mer frequency, TF over GST control) | binding signal [7]: 1.32 fold enrichment (6-mer frequency, TF over GST control) | binding signal [8]: 1.22 fold enrichment (6-mer frequency, TF over GST control) | binding signal [9]: 1.47 fold enrichment (6-mer frequency, TF over GST control)

AAGATG
binding signal [1]: 1.17 fold enrichment (6-mer frequency, TF over GST control) | binding signal [2]: 1.17 fold enrichment (6-mer frequency, TF over GST control) | binding signal [3]: 1.11 fold enrichment (6-mer frequency, TF over GST control) | binding signal [4]: 1.11 fold enrichment (6-mer frequency, TF over GST control) | binding signal [5]: 1.09 fold enrichment (6-mer frequency, TF over GST control) | binding signal [6]: 1.1 fold enrichment (6-mer frequency, TF over GST control) | binding signal [7]: 1.09 fold enrichment (6-mer frequency, TF over GST control) | binding signal [8]: 1.16 fold enrichment (6-mer frequency, TF over GST control) | binding signal [9]: 1.19 fold enrichment (6-mer frequency, TF over GST control)

CCCGAT
binding signal [1]: 1.29 fold enrichment (6-mer frequency, TF over GST control) | binding signal [2]: 1.17 fold enrichment (6-mer frequency, TF over GST control) | binding signal [3]: 1.1 fold enrichment (6-mer frequency, TF over GST control) | binding signal [4]: 1.14 fold enrichment (6-mer frequency, TF over GST control) | binding signal [5]: 1.16 fold enrichment (6-mer frequency, TF over GST control) | binding signal [6]: 1.22 fold enrichment (6-mer frequency, TF over GST control) | binding signal [7]: 1.16 fold enrichment (6-mer frequency, TF over GST control) | binding signal [8]: 1.26 fold enrichment (6-mer frequency, TF over GST control) | binding signal [9]: 1.06 fold enrichment (6-mer frequency, TF over GST control)

ACAAAT
binding signal [1]: 1.09 fold enrichment (6-mer frequency, TF over GST control) | binding signal [2]: 1.18 fold enrichment (6-mer frequency, TF over GST control) | binding signal [3]: 1.12 fold enrichment (6-mer frequency, TF over GST control) | binding signal [4]: 1.15 fold enrichment (6-mer frequency, TF over GST control) | binding signal [5]: 1.15 fold enrichment (6-mer frequency, TF over GST control) | binding signal [6]: 1.19 fold enrichment (6-mer frequency, TF over GST control) | binding signal [7]: 1.17 fold enrichment (6-mer frequency, TF over GST control) | binding signal [8]: 1.11 fold enrichment (6-mer frequency, TF over GST control) | binding signal [9]: 1.14 fold enrichment (6-mer frequency, TF over GST control)

AACGAT
binding signal [1]: 1.28 fold enrichment (6-mer frequency, TF over GST control) | binding signal [2]: 1.16 fold enrichment (6-mer frequency, TF over GST control) | binding signal [3]: 1.13 fold enrichment (6-mer frequency, TF over GST control) | binding signal [4]: 1.21 fold enrichment (6-mer frequency, TF over GST control) | binding signal [5]: 1.24 fold enrichment (6-mer frequency, TF over GST control) | binding signal [6]: 1.17 fold enrichment (6-mer frequency, TF over GST control) | binding signal [7]: 1.17 fold enrichment (6-mer frequency, TF over GST control) | binding signal [8]: 1.21 fold enrichment (6-mer frequency, TF over GST control) | binding signal [9]: 1.24 fold enrichment (6-mer frequency, TF over GST control)

CTGCTC
binding signal [1]: 1.32 fold enrichment (6-mer frequency, TF over GST control) | binding signal [2]: 1.37 fold enrichment (6-mer frequency, TF over GST control) | binding signal [3]: 1.18 fold enrichment (6-mer frequency, TF over GST control) | binding signal [4]: 1.28 fold enrichment (6-mer frequency, TF over GST control) | binding signal [5]: 1.34 fold enrichment (6-mer frequency, TF over GST control) | binding signal [6]: 1.27 fold enrichment (6-mer frequency, TF over GST control) | binding signal [7]: 1.29 fold enrichment (6-mer frequency, TF over GST control) | binding signal [8]: 1.39 fold enrichment (6-mer frequency, TF over GST control) | binding signal [9]: 1.3 fold enrichment (6-mer frequency, TF over GST control)

CTGGAT
binding signal [1]: 1.31 fold enrichment (6-mer frequency, TF over GST control) | binding signal [2]: 1.19 fold enrichment (6-mer frequency, TF over GST control) | binding signal [3]: 1.38 fold enrichment (6-mer frequency, TF over GST control) | binding signal [4]: 1.38 fold enrichment (6-mer frequency, TF over GST control) | binding signal [5]: 1.36 fold enrichment (6-mer frequency, TF over GST control) | binding signal [6]: 1.32 fold enrichment (6-mer frequency, TF over GST control) | binding signal [7]: 1.25 fold enrichment (6-mer frequency, TF over GST control) | binding signal [8]: 1.36 fold enrichment (6-mer frequency, TF over GST control) | binding signal [9]: 1.31 fold enrichment (6-mer frequency, TF over GST control)
